Measurements from PubChem BioAssay (NCI).
The panel holds about 83,000 compounds, 20% with a hit somewhere; the sample as a whole holds those more often.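 Testing used 96-well plates and a 48-hour single-concentration exposure. Example: -40 means 40% of the starting cells died.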 Values without a mark were called inactive. Calls of active or inactive are those of the source. Rule for the calls: active = growth percent below 10; inactive = the rest.

Legend:
Experiment in all cases: NCI-60 one-dose screen, 48 h (100 = growth as untreated, 0 = no growth, -100 = all killed)
Settings in all cases: 10 µM unless noted
NCI-H23 lung = test system: NCI-H23 lung
NCI-H226 lung = test system: NCI-H226 lung
NCI-H322M lung = test system: NCI-H322M lung
HOP-62 NSCLC = test system: HOP-62 NSCLC
NCI-H460 lung = test system: NCI-H460 lung
HOP-92 NSCLC = test system: HOP-92 NSCLC
NCI-H522 lung = test system: NCI-H522 lung
A549/ATCC NSCLC = test system: A549/ATCC NSCLC
786-0 renal = test system: 786-0 renal
COLO 205 colon = test system: COLO 205 colon

SMILES | growth (NCI-H23 lung) | growth (NCI-H226 lung) | growth (NCI-H322M lung) | growth (HOP-62 NSCLC) | growth (NCI-H460 lung) | growth (HOP-92 NSCLC) | growth (NCI-H522 lung) | growth (A549/ATCC NSCLC) | growth (786-0 renal) | growth (COLO 205 colon)
C=CCC(OC(C)=O)c1ccc(C(C)C)cc1 (stereo not given) | 108% | 106% | 120% | 109% | 106% | 86.7% | 86.6% | 92.3% | 108% | 122%
CC(O)C(F)(F)C(F)(F)C(F)(F)F (stereo not given) | 111% | 102% | 114% | 104% | 110% | 117% | 93.8% | 110% | 102% | 116%
N#Cc1ccc2nc[nH]c2c1 | 99.1% | 90.9% | 108% | 110% | 107% | 101% | 102% | 101% | 106% | 112%
Nc1ncnc2c1ncn2C1OC(CO)C2OC21 (stereo not given) | 107% | 93.8% | 118% | 96.6% | 109% | 102% | 94.6% | 102% | 108% | 107%
CCOC(=O)CNC | 101% | 98.8% | 96.9% | 106% | 106% | 91.1% | 123% | 87.8% | 101% | 116%
CCCc1cccc(CCC)c1NC(=O)Nc1cc(Cl)cc(Cl)c1 | 101% | 98.1% | 96.8% | 104% | 118% | 98.8% | 85.7% | 93.8% | 93.9% | 120%
O=[n+]1ccn([O-])c2ccccc21 | 96% | 89.8% | 104% | 95% | 102% | 78.6% | 118% | 113% | 103% | 100%
O=S(=O)(OCCOS(=O)(=O)c1ccccc1)c1ccccc1 | 95% | 87.6% | 97.6% | 94.9% | 97.6% | 99.5% | 90.5% | 93.3% | 93.5% | 112%
CCCNS(=O)(=O)c1ccc(Cl)cc1 | 104% | 113% | 93.6% | 86.6% | 103% | 104% | 96.6% | 94.5% | 97.6% | 102%
Nc1ccc(F)cc1F | 103% | 94.8% | 97.4% | 109% | 105% | 77.4% | 102% | 105% | 98.6% | 110%
Cc1cc(CO)c(O)c(CO)c1 | 121% | 115% | 98.7% | 107% | 107% | 96.4% | 84.4% | 103% | 107% | 114%
Cc1ccnc(Nc2nc3ccccc3[nH]2)n1 | 104% | 108% | 103% | 97.4% | 100% | 99.5% | 103% | 108% | 94% | 113%
NNc1ncnc2nc[nH]c12 | 85.2% | 47.9% | 50.5% | 40.7% | 50.4% | 86.9% | -15.7% (active) | 31.5% | 43.2% | 52.5%
Cn1c(=O)[nH]c2ccccc2c1=O | 104% | 109% | 105% | 99.6% | 111% | 143% | 96.6% | 100% | 97.5% | 114%
Oc1cccc(CNC2CCCCC2)c1 | 107% | 102% | 129% | 111% | 116% | 97.5% | 90.4% | 101% | 102% | 120%
CC(C)N(C(=O)c1ccccc1)C(C)C | 106% | 93.6% | 114% | 109% | 106% | 97.8% | 101% | 98.8% | 106% | 114%
COc1nc(Nc2cccc(C(F)(F)F)c2)nc(OC)n1 | 97.2% | 96.8% | 96.9% | 98.8% | 106% | 92.4% | 75% | 102% | 96.8% | 109%
C1CCc2onc(-c3noc4c3CCCCC4)c2CC1 | 110% | 123% | 102% | 101% | 140% | 93.6% | 95.8% | 102% | 103% | 118%
CCOC(=O)c1ccc(Nc2sc(C(=O)c3ccc(Br)cc3)c(N)c2C#N)cc1 | 45.4% | 56% | 37.9% | 24% | 13.1% | 40.1% | 8.98% (active) | 30.7% | 22.8% | 11.4%
O=C(O)C1CCCN1C(=O)OCc1ccccc1 (stereo not given) | 104% | 108% | 104% | 127% | 102% | 122% | 85.6% | 93.7% | 106% | 107%
CC(=O)c1cccc(N(C)S(=O)(=O)c2ccc(C)cc2)c1 | 93% | 95.7% | 90.4% | 92.8% | 104% | 72.3% | 82.9% | 95.9% | 94% | 116%
O=C1NC(=O)C(c2ccccc2)O1 (stereo not given) | 102% | 105% | 98.9% | 104% | 109% | 104% | 90.2% | 100% | 90.3% | 108%
c1ccc2c(NCCCN3CCN(CCCNc4c5ccccc5nc5ccccc45)CC3)c3ccccc3nc2c1 | -86.2% [100 µM] (active) | -26.2% [100 µM] (active) | -33.2% [100 µM] (active) | -32.5% [100 µM] (active) | -19.5% [100 µM] (active) | -26.4% [100 µM] (active) | -72.1% [100 µM] (active) | -24.8% [100 µM] (active) | -28.5% [100 µM] (active) | -52.6% [100 µM] (active)
CC(=O)/C(C)=N\OC(=O)Nc1ccccc1 | 93.8% | 104% | 101% | 94.8% | 107% | 92.9% | 98.3% | 103% | 100% | 96.4%
CCOC(=O)/C(C#N)=C\c1c[nH]c2ccccc12 | 86.5% | 79.8% | 110% | 80.7% | 109% | 81.6% | 70.4% | 105% | 114% | 98.7%
Nc1ncnc(Nc2ccc(C(F)(F)F)cc2)n1 | 100% | 103% | 102% | 103% | 106% | 76.7% | 98.5% | 93.6% | 97.7% | 108%
C/C(=N\O)c1ccccn1 | 104% | 98% | 101% | 102% | 103% | 95.4% | 83.2% | 91.2% | 101% | 108%
Cc1cc(NC(=O)c2ccccc2)c(Cl)cc1N | 98.6% | 97.1% | 97.7% | 96.7% | 99.9% | 106% | 79.5% | 99.4% | 92.1% | 129%
Nc1cc2c(cc1Cl)C(=O)c1ccccc1C2=O | 0.869% (active) | 12.7% | 30.2% | 26.8% | 0.87% (active) | -1.69% (active) | 65% | 27.2% | -19% (active) | 76.2%
CC(C)(C)CC1(C)NC(=O)NC1=O (stereo not given) | 103% | 112% | 126% | 99.1% | 120% | 107% | 150% | 120% | 98.7% | 135%
